# Results reported in PubChem BioAssay (NCATS).
# Inconclusive results are not listed. A call without a number means that no potency is given here. A number with no mark means an inactive call. Active and inactive are the calls of the source. Unless noted, calls follow the shape of the dose curve; as a rule, active = well fitted curve in the direction sought with a large enough effect; inconclusive = small, poorly fitted or top-dose-only effect, or another doubt; inactive = no such curve, though single readings can be large; an effect the other way counts as inactive or inconclusive.
# Tests used:
# [1] = Primary qHTS for inhibitors of La Crosse Virus (LACV) - induced cell death in SH-SY5Y cells (AID 1508616); also: potency is read from the fitted curve at half-maximal effect
# Summary of the method: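 Readout was luminescence from ATPLite 1step added after a 6-day LACV infection (0.01 MOI) of SH-SY5Y cells that had received pin-transferred compound 24 hr after seeding.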
# [2] = target: Calcium and integrin-binding protein 1 (Homo sapiens) (UniProt Q99828); test: Validation qHTS for Identification of Calcium Integrin Binding protein 1 (CIB1) Competitor (AID 1508618); also: potency is read from the fitted curve at half-maximal effect
# Summary of the method: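 CIB1-GST (1 uM final) incubated 15 min at room temperature with compounds (up to 114 uM), then FITC-labelled alphaIIb peptide (100 nM) added. FP read (Ex 480/Em 540) after 15 min, pH 7.4 buffer containing 5 mM CaCl2.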
# [3] = Primary qHTS for small molecule stabilizers of the endoplasmic reticulum resident proteome: Secreted ER Calcium Modulated Protein (SERCaMP) assay (AID 1508630)
# Summary of the method: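 GLuc-SERCaMP-expressing SH-SY5Y cells, pretreated 16 h with compound, are challenged with thapsigargin to empty ER calcium stores; after 4 h, coelenterazine is added directly to the medium and luminescence is imaged.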
# Papain (Carica papaya) = Papain (Carica papaya) (UniProt P00784); test: Primary qHTS assay for inhibitors of the protease papain (AID 1645873);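 also: papain turnover of Z-FR-AMC read as the AMC fluorescence gain over 10 min; series mostly up to about 50 µM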
# [4] = target: Cytochrome P450 2D6 (Homo sapiens) (UniProt P10635); test: Cytochrome P450 family 2 subfamily D member 6 (CYP2D6) small molecule antagonists: luciferase biochemical (cell-free) qHTS assay (AID 1645840; active = well fitted curve in the direction sought with a large enough effect in the repeat runs; an effect the other way counts as inactive or inconclusive; also: series mostly up to about 57 µM; nearly all actives have a fitted effect of over 55% in size)
# Summary of the method: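 P450-Glo luminescent screen: recombinant CYP2D6 enzyme–proluciferin substrate mix preincubated with compound 10 min at room temperature, then NADPH regeneration added for 1 h at room temperature. Detection reagent added for 20 min; luciferin light read as relative luminescence units.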
# [5] = Cytotoxicity counterscreen for inhibitors of SARS-CoV-2 cell entry (AID 1645845; calls by dose curve; also: nearly all actives have a fitted effect of over 50% in size); settings: outcome: dose series up to 57.1 µM unless noted
# Summary of the method: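 Expi293F/hACE2 cells seeded overnight; cpd pin-transferred in DMSO, 1 h preincubation, + media, 48 h 37 C 5% CO2; ATPLite 1step luminescence; normalized to cells and no cells.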
# [6] = Counterscreen qHTS for small molecule stabilizers of the endoplasmic reticulum resident proteome: GLuc-NoTag assay (AID 1508627);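 also: SH-SY5Y cells given compound then 100 nM thapsigargin to empty ER calcium; series mostly up to about 76 µM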
# Summary of the method: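 SH-SY5Y cells stably expressing constitutively secreted GLuc (no SERCaMP tag) were pre-incubated 5 h, treated with compound for 19 h, then 100 nM thapsigargin for 4 h at 37C; medium GLuc read by coelenterazine luminescence.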
# [7] = Cell Viability qHTS for small molecule stabilizers of the endoplasmic reticulum resident proteome (AID 1508629); settings: cell viability counter-screen, 100 nM thapsigargin for final 4 h;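 also: human SH-SY5Y neuroblastoma cells carrying the GLuc-SERCaMP reporter; compound exposure about 46 h in total before the viability read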
# [8] = Confirmatory qHTS for activators (rescue) of SARS-CoV-2 Cytopathic Effect (CPE) (AID 1508606; calls by dose curve; also: nearly all actives have a fitted effect of over 70% in size)
# [9] = target: Calcium and integrin-binding protein 1 (Homo sapiens) (UniProt Q99828); test: Primary qHTS for Identification of Calcium Integrin Binding Protein 1 (CIB1) Competitor (AID 1508620);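 also: GST tagged CIB1 binding a fluorescein labelled alphaIIb integrin peptide tracer; top concentration of the series differs between compounds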
# Summary of the method: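 Fluorescence polarization competition: CIB1-GST (1 uM final) preincubated with compound 15 min at room temperature, then FITC-labeled alphaIIb peptide (100 nM final) added for another 15 min. Polarization read at Ex 480/Em 540.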
# [10] = Primary qHTS for inhibitors of nuclear receptor binding SET domain protein 2 (NSD2) in an isogenic RCH-ACV NSD2 p.E1099K mutant (9B) (AID 1645876); also: nearly all actives have a fitted effect of over 70% in size; also: potency is read from the fitted curve at half-maximal effect
# [11] = Primary qHTS for inhibitors of nuclear receptor binding SET domain protein 2 (NSD2) in an RCH-ACV wild type WT cells (2C) (AID 1645877); also: nearly all actives have a fitted effect of over 70% in size; also: potency is read from the fitted curve at half-maximal effect
# [12] = Confirmatory qHTS for small molecule stabilizers of the endoplasmic reticulum resident proteome: Secreted ER Calcium Modulated Protein (SERCaMP) assay (AID 1508628); also: nearly all actives have a fitted effect of over 40% in size; also: potency is read from the fitted curve at half-maximal effect
# Summary of the method: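 We seeded SH-SY5Y-GLuc-SERCaMP cells, added compounds (three concentrations in the primary run, eleven up to 76.6 uM in confirmation), incubated 16 h, depleted ER calcium with thapsigargin, and read luciferase 4 h later.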
# Sequence of Calcium and integrin-binding protein 1 (Homo sapiens) (Q99828 whole entry, looked up): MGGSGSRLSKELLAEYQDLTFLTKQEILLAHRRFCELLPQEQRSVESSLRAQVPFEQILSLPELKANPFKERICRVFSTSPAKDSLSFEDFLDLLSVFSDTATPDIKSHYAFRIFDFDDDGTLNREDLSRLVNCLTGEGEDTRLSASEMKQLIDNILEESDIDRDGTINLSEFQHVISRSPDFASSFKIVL
# Sequence of Papain (Carica papaya) (P00784 whole entry, looked up): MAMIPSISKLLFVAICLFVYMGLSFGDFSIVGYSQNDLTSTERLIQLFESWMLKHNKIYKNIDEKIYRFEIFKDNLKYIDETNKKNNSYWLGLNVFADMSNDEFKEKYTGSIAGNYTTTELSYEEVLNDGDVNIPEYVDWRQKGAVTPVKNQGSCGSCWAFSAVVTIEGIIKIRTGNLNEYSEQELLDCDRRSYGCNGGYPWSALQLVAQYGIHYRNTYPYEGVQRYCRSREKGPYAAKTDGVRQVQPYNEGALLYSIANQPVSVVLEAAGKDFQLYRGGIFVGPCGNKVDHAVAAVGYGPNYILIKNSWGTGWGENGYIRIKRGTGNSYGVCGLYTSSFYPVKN
# Sequence of Cytochrome P450 2D6 (Homo sapiens) (P10635 whole entry, looked up): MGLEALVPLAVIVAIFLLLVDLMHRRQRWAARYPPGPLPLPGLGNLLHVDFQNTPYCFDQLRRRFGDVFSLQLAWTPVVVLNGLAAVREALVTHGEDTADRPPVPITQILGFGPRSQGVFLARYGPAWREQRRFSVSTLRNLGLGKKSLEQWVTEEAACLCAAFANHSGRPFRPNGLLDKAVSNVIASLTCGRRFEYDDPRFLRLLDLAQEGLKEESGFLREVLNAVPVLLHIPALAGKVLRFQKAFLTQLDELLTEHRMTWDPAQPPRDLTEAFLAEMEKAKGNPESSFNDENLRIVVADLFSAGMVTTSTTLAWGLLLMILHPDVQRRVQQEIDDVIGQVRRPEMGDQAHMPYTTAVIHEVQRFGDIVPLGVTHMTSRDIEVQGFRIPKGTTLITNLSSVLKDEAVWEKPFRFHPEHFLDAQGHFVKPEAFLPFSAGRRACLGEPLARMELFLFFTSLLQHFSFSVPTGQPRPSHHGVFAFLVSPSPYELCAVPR
smiles,measurement,setting,value
N[C@@H](Cn1ccc(=O)[nH]c1=O)C(=O)O,Potency,[1],inactive
COc1ccc2[nH]c3c(c2c1)CCNC3,Potency,[1],inactive
same,Potency,[2],inactive
same,outcome,[3],inactive
O=C1CC[C@@]2(O)C3Cc4ccc(O)c5c4C2(CCN3CC2CC2)[C@H]1O5 (stereo not given in full),Potency,[1],inactive
same,Potency,[2],inactive
same,outcome,[3],inactive
same,Potency,Papain (Carica papaya),inactive
NCCc1c[nH]c2ccc(C(N)=O)cc12,Potency,[1],inactive
same,Potency,[2],inactive
same,outcome,[3],inactive
same,Potency,Papain (Carica papaya),inactive
CC12NC(Cc3ccccc31)c1ccccc12 (stereo not given),Potency,[1],inactive
same,Potency,[2],inactive
same,outcome,[3],inactive
same,Potency,Papain (Carica papaya),inactive
CC(=O)NBr,Potency,[1],inactive
same,Potency,[2],inactive
same,outcome,[3],inactive
same,Potency,Papain (Carica papaya),inactive
NCCCP(=O)(O)O,Potency,[1],inactive
same,Potency,[2],inactive
same,outcome,[3],inactive
same,Potency,Papain (Carica papaya),inactive
C[N+](C)(C)CC#CCN1CCCC1=O,Potency,[1],inactive
same,Potency,[2],inactive
same,outcome,[3],inactive
same,Potency,Papain (Carica papaya),inactive
CCCN1CCc2cc(O)cc3c2[C@H]1Cc1ccc(O)c(O)c1-3,Potency,[1],2 µM (active)
same,Potency,[2],inactive
same,outcome,[3],inactive
same,Potency,Papain (Carica papaya),inactive
Clc1cc(I)cc(Cl)c1NC1=NCCN1,Potency,[1],inactive
same,Potency,[2],inactive
same,outcome,[3],inactive
same,Potency,Papain (Carica papaya),inactive
CCCCCCC(C)(C)c1ccc([C@@H]2C[C@H](O)CC[C@H]2CCCO)c(O)c1,Potency,[1],inactive
CC(C)NP(=O)(NC(C)C)OP(=O)(NC(C)C)NC(C)C,Potency,[1],inactive
same,Potency,[2],inactive
same,outcome,[3],inactive
same,Potency,Papain (Carica papaya),inactive
COc1ccc(OC)c(C(O)C(C)N)c1 (stereo not given),Potency,[1],inactive
same,Potency,[2],inactive
same,outcome,[3],inactive
same,Potency,[4],inactive
same,outcome,[5],inactive
C[C@H](N)Cc1cccc(C(F)(F)F)c1,Potency,[1],inactive
same,Potency,[2],inactive
same,outcome,[3],inactive
same,Potency,Papain (Carica papaya),inactive
CCCN1CC[C@@H]2c3cc(O)ccc3CC[C@@H]21,Potency,[1],inactive
same,Potency,[2],inactive
same,outcome,[3],inactive
same,Potency,Papain (Carica papaya),inactive
CO[C@H]1CC=C2CCN3CCC4=C(CC(=O)OC4)[C@]23C1,Potency,[1],inactive
same,Potency,[2],inactive
same,outcome,[3],inactive
same,Potency,Papain (Carica papaya),inactive
NC(=O)c1ccc(OCC(O)CN2CC=C(c3ccc(F)cc3)CC2)cc1 (stereo not given),Potency,[1],inactive
same,Potency,[2],inactive
same,outcome,[3],inactive
same,Potency,Papain (Carica papaya),inactive
Nc1ccc(CCN2CCN(c3cccc(C(F)(F)F)c3)CC2)cc1,Potency,[1],inactive
same,Potency,[2],inactive
same,outcome,[6],inactive
same,max response,[7],11.7%
same,outcome,[3],inactive
same,Potency,Papain (Carica papaya),inactive
Cc1o[nH]c(=O)c1CC(N)C(=O)O (stereo not given),Potency,[1],inactive
same,Potency,[2],inactive
same,outcome,[3],inactive
same,Potency,Papain (Carica papaya),inactive
C[C@H](N)CN1CCc2ccc(Br)cc21,Potency,[1],inactive
same,Potency,[2],inactive
same,outcome,[6],inactive
same,max response,[7],-3.5%
same,Potency,Papain (Carica papaya),inactive
N[C@@H](Cn1oc(=O)[nH]c1=O)C(=O)O,Potency,[1],inactive
same,Potency,[2],inactive
same,outcome,[3],inactive
same,Potency,Papain (Carica papaya),inactive
C[C@]12Cc3cn4c(nc3C=C1CCC1C2CC[C@@]2(C)[C@H]1CC[C@@]2(O)C#N)nc1ccccc14 (stereo not given in full),Potency,[1],inactive
same,Potency,[2],inactive
same,outcome,[3],inactive
NNC(=O)c1ccc(O)cc1,Potency,[1],inactive
same,Potency,[2],inactive
same,outcome,[3],inactive
same,Potency,Papain (Carica papaya),inactive
CC(C)(C)c1o[nH]c(=O)c1CC(N)C(=O)O (stereo not given),Potency,[1],inactive
same,Potency,[2],inactive
same,outcome,[3],inactive
same,Potency,Papain (Carica papaya),inactive
CCS(=O)(=O)Nc1cccc(C(=C2CCCCC2)c2cnc[nH]2)c1,Potency,[1],inactive
same,Potency,[2],inactive
same,outcome,[3],inactive
same,Potency,Papain (Carica papaya),inactive
CCN1C[C@@]2(COC)C3[C@@H](OC)C4[C@@H]1C3([C@@H]1C[C@]3(O)[C@H](OC(=O)c5ccccc5)[C@@H]1[C@]4(OC(C)=O)[C@@H](O)[C@@H]3OC)[C@H](OC)C[C@H]2O,Potency,[1],inactive
same,Potency,[2],inactive
same,outcome,[3],inactive
same,Potency,Papain (Carica papaya),inactive
CN(C(=O)Cc1ccc(Cl)c(Cl)c1)C(CN1CCCC1)c1cccc(OCC(=O)O)c1 (stereo not given),Potency,[1],inactive
same,Potency,[2],inactive
same,outcome,[3],inactive
same,Potency,Papain (Carica papaya),inactive
CC[C@H]1CN2CC[C@H]1C[C@@H]2[C@@H](O)c1ccnc2ccc(OC)cc12,outcome,[8],inactive
same,Potency,[9],inactive
same,outcome,[5],inactive
same,Potency,[10],inactive
same,Potency,[11],inactive
NC(CCCCCP(=O)(O)O)C(=O)O (stereo not given),Potency,[1],inactive
same,Potency,[2],inactive
same,outcome,[3],inactive
same,Potency,Papain (Carica papaya),inactive
CP(=O)(O)C1=CCNCC1,Potency,[1],inactive
same,Potency,[2],inactive
same,outcome,[3],inactive
same,Potency,Papain (Carica papaya),inactive
C[N+]1(C)CCOC(O)(c2ccc(-c3ccc(C4(O)C[N+](C)(C)CCO4)cc3)cc2)C1 (stereo not given),Potency,[1],inactive
same,Potency,[2],inactive
same,outcome,[3],inactive
same,Potency,Papain (Carica papaya),inactive
CN1C2CCC1CC(OC(c1ccccc1)c1ccccc1N)C2 (stereo not given),Potency,[1],inactive
same,Potency,[2],inactive
same,outcome,[6],inactive
same,Potency,[12],31.6 µM (active)
same,Potency,Papain (Carica papaya),inactive
NC(Cc1cc(O)c(O)cc1O)C(=O)O (stereo not given),Potency,[1],inactive
same,Potency,[2],35.5 µM (active)
NCC(O)c1cc(O)c(O)cc1F (stereo not given),Potency,[1],inactive
same,Potency,[2],inactive
same,Potency,[12],inactive
same,Potency,Papain (Carica papaya),inactive
N#C/C(=C/c1ccc(O)c(O)c1)C(N)=S,Potency,[1],inactive
same,Potency,[2],inactive
same,outcome,[6],inactive
same,Potency,[12],10 µM (active)
same,Potency,Papain (Carica papaya),inactive
same,Potency,[10],8.2 µM (active)
same,Potency,[11],9.2 µM (active)
OC1CCCCC1N1CCC(c2ccccc2)CC1 (stereo not given),Potency,[1],inactive
same,Potency,[2],inactive
same,outcome,[3],inactive
same,Potency,Papain (Carica papaya),inactive
c1ccc2c(N3CCNCC3)cccc2c1,Potency,[1],inactive
same,Potency,[2],inactive
same,outcome,[6],inactive
C=CCN1CCC23c4c5ccc(O)c4O[C@H]2C(=O)CC[C@@]3(O)C1C5 (stereo not given in full),Potency,[1],inactive
same,Potency,[2],inactive
same,outcome,[3],inactive
same,Potency,Papain (Carica papaya),inactive
